Tau ThT inhib – inhibitors of human tau fibril formation, thioflavin T binding; Potency, µM (top dose mostly 57.4 µM), without a hit: at the top dose activity, negative = inhibition, most hits filed as inhibitors; recombinant tau K18 P301L, heparin-induced fibrillization, ThT fluorescence; P10636; 270,000 tested, 2.1% active; further: potency means the concentration at half of the fitted maximal effect; nearly all actives have a fitted effect of over 55% in size
Target sequence (P10636 561-689 P618L limits assumed): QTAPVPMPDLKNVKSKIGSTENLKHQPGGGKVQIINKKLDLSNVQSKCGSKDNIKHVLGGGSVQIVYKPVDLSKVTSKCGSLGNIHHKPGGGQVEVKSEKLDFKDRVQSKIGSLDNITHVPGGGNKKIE
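Tau K18 P301L fragment (15 uM unlabeled plus 0.24 uM Alexa 594-labeled) in 100 mM sodium acetate pH 7 with compound, fibrillization induced by 20 uM heparin for 6 hr at 37 C. Thioflavin T (30 uM) added, fluorescence read after 1 hr (ex 450, em 510 nm).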
Tau FP inhib – tau fibrillization inhibition (FP) | AID 1468 | 280,000 tested, 0.39% active | K18 P301L tau heparin fibrillization, Alexa594 FP, 6 h | Potency, µM (top dose mostly 57.7 µM), without a hit: top-dose activity, negative = inhibition, hits mostly inhibitors; further: potency means the concentration at half of the fitted maximal effect; nearly all actives have a fitted effect of over 55% in size
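Steps: dispense K18 P301L tau (15 uM plus 0.24 uM Alexa 594 tracer, final) in pH 7 sodium acetate; add compound; add heparin (20 uM final); incubate 6 hr, 37 C; add ThT (30 uM final); after 1 hr ambient, read FP.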
Coupling enz – inhibits coupling enzyme system, counter-screen for aldolase hits; coupling enzyme system counterscreen, AmpLite Red fluorescence; activity change, negative = inhibition, % at 58.2 µM, hits read low; 290,000 tested, 0.67% active; AID 2472; in the data active means activity change below about -30%
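Fluorescence at 525 nm excitation and 598 nm emission measured inhibition of the coupled detection system without aldolase. Compounds (at 57.5 uM final) were preincubated 10 min at room temperature with coupling enzyme reagent before a 20 min substrate/AmpLite Red step.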
Tau fluor counter – counter-screen for tau fibril formation inhibitors; tau K18 P301L Alexa594 fluorescence, heparin fibrillization; Potency, µM (doses to about 57.7 µM), for the others: top-dose activity change, negative = decrease; 280,000 tested, 0.93% active; further: potency means the concentration at half of the fitted maximal effect; nearly all actives have a fitted effect of over 55% in size
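Human tau K18 P301L (15 uM unlabeled, 0.24 uM Alexa 594-labeled) in 100 mM sodium acetate pH 7 with 20 uM heparin, 6 hr at 37 C. ThT 30 uM added, 1 hr ambient; Alexa 594 FP and total fluorescence read at 555/632 nm.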
An asterisk follows results filed as active; u = inconclusive; x = no result given; ! = not active in a repeat; [ ] = remark or other dose. Rows were chosen to be rich in hits. Some 2.7% of all compounds tested hit in one or more screens of this group. Unless noted, the call rests on the fitted dose curve; in most records, active means well fitted curve in the direction sought with a large enough effect; inconclusive means small, poorly fitted or top-dose-only effect, or another doubt; inactive means no such curve, though single readings can be large; an effect the other way counts as inactive or inconclusive. On the % scale 0 is the no-effect control and ±100 the full control effect.

SMILES | Tau ThT inhib | Tau FP inhib | Coupling enz | Tau fluor counter
CCOC(=O)c1cccc(Nc2ccc3cc(S(=O)(=O)N4CCCCC4)ccc3n2)c1 | u | u | x | 11.2µM*[quencher]
CCCCC(CC)COC(=O)c1ccccc1O (configuration not stated) | -5.8% | 3.8% | -0.2 | -3.6%
CCCCNC(=O)CCC(=O)Nc1ccc2nc(N3CCC(C)CC3)cc(C)c2c1 | -17.2% | 16.2% | -0.1 | -24.0%
Nc1n[nH]c(N)c1N=Nc1ccc(F)cc1 | u | 0.6% | -1.6 | u
COc1ccc(N2CCC(CNC(=S)Nc3c(C)cc(C)cc3C)C2)cc1 (configuration not stated) | u | 4.2% | -0.4 | -26.6%
CCN(CC)c1ccc(/C=C(\C#N)C(N)=S)cc1 | 4.47µM* | -1.7% | 1.6 | u
COc1cccc(Nc2nc(-c3sc(NC(=O)c4ccccc4)nc3C)cs2)c1 | 17.8µM* | 7.8% | 0.7 | 31.6µM*[quencher]
O=c1c(O)cccc2cc(O)c(O)c(O)c12 | 3.16µM* | 11.2µM* | -36.5* | 2.51µM*[quencher]
CC1(OC(=O)CCc2ccccc2)C(=O)C=C2C=C(c3ccc(C#N)cc3)N(C3CCCCC3)C=C2C1=O (configuration not stated) | u | 3.2%[11.6 µM] | -12.4 | -4.6%[11.6 µM]
CC(C)CNC(=O)CCc1c[nH]c2ccccc12 | u | u | -5.3 | -1.9%
O=c1cc(-c2ccccc2)[nH]n1-c1ccc([N+](=O)[O-])cc1 | 12.6µM* | 5.0% | -0.4 | u
CCc1ccccc1NC(=O)Nc1cc(C(=O)NCc2cccc(F)c2)ccc1N1CCCC1 | -6.1% | 7.2% | x | -12.9%
CC[n+]1c(/C=C2\Sc3ccccc3N2C)ccc2cccc(C)c21 | 20µM* | u | 6.3 | 28.2%
CCC/C=C(\CCC)C(NC(=O)c1ccco1)c1ccc(C(=O)OC)cc1 (configuration not stated) | -12.7% | 2.9% | -0.2 | -11.2%
CCN(CC)c1ccc(/C=N\NC(=O)c2cccc3cc[nH]c23)cc1 | 6.31µM* | -4.0% | 0.1 | 14.1µM*[quencher]
CN(C)c1ccc(/C=C/C(=O)c2cccnc2)cc1 | 5.01µM* | 3.7% | -2.9 | u
Fc1cccc(NC(=S)NCc2ccc(Cl)cc2)c1 | 7.0% | -13.0% | 1.8 | -25.9%
COc1ccc(C(=O)/C=C/c2ccc(N(C)C)cc2)c(OC)c1 | u | -2.9% | 0.3 | 14.1µM*[quencher]
Cc1c(CCC(=O)NCc2cccc(Cl)c2)c(=O)oc2c(C)c(O)ccc12 | 3.6% | -15.3% | x | 0.0%
Cc1ccccc1NC(=O)Cn1nc(-c2ccccc2)nc(Cc2ccccc2)c1=O | -8.3% | -1.0% | x | -16.5%
COc1cc(CNc2ccc(N3CCCC3)cc2)ccc1OCc1ccccc1F | 3.9% | 1.4% | 0.5 | 6.0%
CCc1ccc(NC(=O)C(CC)n2nnc(C(=O)OC)c2C(=O)OC)cc1 (configuration not stated) | -4.8% | -7.0% | x | -6.5%
CCOC(=O)c1cnc2c(-c3ccccc3)cnn2c1N | -14.1% | 1.0% | 2.0 | -10.5%
COc1ccc(N2C(=O)[C@@H]3[C@H](C2=O)[C@H]2c4ccccc4C=CN2[C@@H]3C(C)=O)cc1 | 15.8µM* | u | -42.1* | -27.0%
Cc1ccc2nc(-c3c[nH]c4ccccc34)c(Nc3ccccc3C)n2c1 | 2.4% | 11.1% | x | u
SMILES | Tau ThT inhib | Tau FP inhib | Coupling enz | Tau fluor counter
O=C(CCN1C(=O)/C(=C/c2cccc(Br)c2)SC1=S)Nc1cccnc1 | u | -17.3% | -3.5 | -22.0%
CN1C(=O)/C(=C2/C=Cc3ccccc3N2CCCS(=O)(=O)O)SC1=S | 25.1µM* | 5.5% | -10.0 | -18.1%
O=C(Nc1ccc2nc(-c3ccco3)c(-c3ccco3)nc2c1)N1CCN(c2ccccn2)CC1 | 12.1% | 1.5% | -40.9* | 6.2%
O=C(c1ccc(Nc2nccc(-c3cc4ccccc4s3)n2)cc1)N1CCC(N2CCCC2)CC1 | x | x | 1.5 | x
O=C(NCCn1cc(SCc2ccc(C(F)(F)F)cc2)c2ccccc21)c1cccs1 | u | -13.7% | x | 5.62µM*[quencher]
Nc1cc(-c2ccc(Cl)cc2)nn1S(=O)(=O)c1cccc2nsnc12 | u | 9.6% | 0.6 | 17.8µM*[quencher]
Cc1nc2ccccc2c2c(N)c3ccccc3n12 | 10µM* | u | 0.1 | -22.5%
COc1ccc(S(=O)(=O)Nc2cccc(-c3ccc(N4CCOCC4)nn3)c2)cc1F | 4.2% | -3.8% | x | -17.3%
Cc1cc(-c2n[nH]c(=S)n2/N=C/C(Cl)=C/c2ccccc2)n[nH]1 | u | -5.6% | 0.6 | -20.5%
CCOc1cc(N2CCOCC2)c(OCC)cc1NC(=O)c1ccc2ccccc2n1 | 25.1µM* | 12.1% | -9.2 | u
COc1ccccc1Nc1ncc(-c2cccs2)s1 | 14.1µM* | -7.7% | 1.4 | 15.8µM*[quencher]
Oc1ccc(Br)cc1/C=N/N1CCCCC1 | u | 5.2% | 3.1 | -24.4%
Oc1cc(OCc2ccccc2)ccc1-c1[nH]ncc1-c1ccccc1 | -13.3% | 25.1µM* | -6.5 | 10µM*[quencher]
O=C(Nc1ccc(N2CCOCC2)cc1N1CCOCC1)c1cccc([N+](=O)[O-])c1 | x | x | -3.5 | x
Cn1cccc1/C=C1/SC(=S)N(CC(=O)O)C1=O | 15.8µM* | -2.9% | 5.8 | -11.5%
O=[N+]([O-])c1cccc(-c2nc(-c3cccs3)c(-c3cccs3)[nH]2)c1 | u | 5.9% | 1.2 | 11.2µM*[quencher]
O=C(NCc1ccco1)c1nn2c(C(F)(F)F)cc(-c3cccs3)nc2c1Br | 14.1µM* | u | 5.8 | -28.7%
Cc1cc(C)nc(N/N=C/C2=C(N3CCOCC3)C(=C\c3ccc(Cl)cc3)/CC2)n1 | 11.2µM* | -8.9% | -4.6 | -11.7%
O=C(NNc1nc(-c2ccccc2)cs1)c1ccco1 | 11.2µM* | u | 2.5 | u
Cc1cc(C)cc(NC(=O)/C=C/c2ccc([N+](=O)[O-])s2)c1 | u | -7.7% | 3.5 | -16.6%
Oc1ccc(N=Nc2ccc3c(c2)OCO3)c2ccccc12 | 0.891µM* | u | -3.2 | -20.3%
CCCCc1ccc(C(=O)Nc2ccc3nc(N4CCN(CC)CC4)cc(C)c3c2)cc1 | u | -11.1% | x | u
COC/C=C/C1=CC2=CC(=O)C(C)(OC(=O)c3cnc4ccccc4n3)C(=O)C2=CN1CCOC (configuration not stated) | -3.5%[11.5 µM] | -2.0%[11.6 µM] | -15.1 | -1.8%[11.6 µM]
CCCCOC(=O)c1ccc(NC(=O)Cn2nnc3sc4c(c3c2=O)CCCC4)cc1 | 1.4% | u | x | u
CC1(C)Cc2c(c(-c3ccco3)[nH]c(=O)c2C#N)CS1 | u | u | -42.6* | -14.1%
CCCc1cc(=O)[nH]c(SCC(=O)NC)n1 | 0.3% | -1.1% | -1.4 | -0.6%
O=C(CCC1N=C2c3ccccc3N=C(SCc3ccc(Cl)cc3)N2C1=O)N1CCN(c2ccccc2)CC1 (configuration not stated) | u | -6.0% | x | -10.4%
O=C(NNc1c2ccccc2nc2ccccc12)c1ccc(Cl)cc1 | x | x | -1.6 | x
Clc1ccccc1-c1ccc(/C=N/Nc2nncc(-c3ccccc3)n2)o1 | 2µM* | 16.4% | -2.8 | -27.4%

Screening data deposited in PubChem BioAssay by National Center for Advancing Translational Sciences (NCATS).
